Source: PubChem BioAssay AID485346 (Sanford-Burnham Center for Chemical Genomics, 2010)
The whole screen tested about 330,000 compounds, of which about 10,000 (3%) were called active. The sample holds actives, similar compounds and a random draw of the others, so the mix is not that of the screen. Unmarked numbers belong to inactive results.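 The calls were made as follows: active = inhibition of at least 50% at 8 µM in the primary screen; inactive = the rest.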

target: Protein Mdm4 (Homo sapiens) + E3 ubiquitin-protein ligase Mdm2 (Homo sapiens) (UniProt O15151+Q00987); test: inhibitors of human Mdm2-MdmX association, primary screen, cell-based, luminescence, split luciferase, SaOS-2, uHTS (AID 485346); details: SaOS-2 split-luciferase Mdm2/MdmX complementation, at 8 µM, active compounds read high
Sequence (O15151 whole entry, looked up): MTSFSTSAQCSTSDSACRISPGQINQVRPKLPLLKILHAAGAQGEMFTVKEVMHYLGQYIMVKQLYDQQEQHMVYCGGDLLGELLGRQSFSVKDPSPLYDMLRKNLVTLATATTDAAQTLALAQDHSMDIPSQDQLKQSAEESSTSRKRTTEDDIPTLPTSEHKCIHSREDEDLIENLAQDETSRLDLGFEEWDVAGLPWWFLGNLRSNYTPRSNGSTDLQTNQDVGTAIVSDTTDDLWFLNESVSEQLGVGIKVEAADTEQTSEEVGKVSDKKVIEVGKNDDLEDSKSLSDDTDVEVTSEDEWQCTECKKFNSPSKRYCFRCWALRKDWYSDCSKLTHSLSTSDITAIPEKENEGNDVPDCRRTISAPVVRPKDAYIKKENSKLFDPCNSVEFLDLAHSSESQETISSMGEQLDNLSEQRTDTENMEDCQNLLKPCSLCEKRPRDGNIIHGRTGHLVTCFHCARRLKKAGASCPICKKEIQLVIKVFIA
Sequence (Q00987 whole entry, looked up): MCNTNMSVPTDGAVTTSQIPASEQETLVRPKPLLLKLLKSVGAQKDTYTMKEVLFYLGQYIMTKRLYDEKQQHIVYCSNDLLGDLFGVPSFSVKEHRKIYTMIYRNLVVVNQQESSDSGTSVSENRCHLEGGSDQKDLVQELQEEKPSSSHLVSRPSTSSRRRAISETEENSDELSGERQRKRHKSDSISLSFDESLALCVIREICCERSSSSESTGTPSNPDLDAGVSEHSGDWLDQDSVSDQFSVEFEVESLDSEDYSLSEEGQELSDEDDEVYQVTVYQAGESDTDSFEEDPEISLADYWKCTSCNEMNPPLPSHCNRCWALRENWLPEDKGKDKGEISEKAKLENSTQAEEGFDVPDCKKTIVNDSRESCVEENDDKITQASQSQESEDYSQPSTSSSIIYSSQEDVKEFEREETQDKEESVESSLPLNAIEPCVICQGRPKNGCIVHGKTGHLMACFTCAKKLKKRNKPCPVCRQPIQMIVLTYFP

Structure (SMILES) | inhibition
COc1cccc(/C=N/Nc2ccc(Cl)nn2)c1 | -64.5%
Cc1cc(C)n2nc(C(=O)OCC(=O)N(CCC#N)c3ccc(F)cc3)nc2n1 | 11.4%
CCOC(=O)N1CCN(C(=O)C(=O)Nc2sc3c(c2C#N)CC(C)(C)OC3)CC1 | 13.5%
Cc1cccc(NC(=O)N2CCCCCC2)c1C | 23.2%
CCOc1ccc(NC(=O)CN(C)C(=O)Cc2sc(C)nc2-c2ccc(F)cc2)cc1OCC | 10.8%
c1ccc(C2CCC(N3CCC(N4CCCCC4)CC3)CC2)cc1 (stereo unspecified) | 91.3% (active)
Cc1ccc(S(=O)(=O)N2CCC(N3CCCCCC3)CC2)cc1 | 1.35%
COc1ccc(CNc2nc(NCc3ccc(OC)cc3)c3ncn(C4CCCC4)c3n2)cc1 | 60.8% (active)
O=C(Nc1cnn(Cc2ccc(Cl)cc2)c1)C1CCCC1 | 20.2%
NC(=O)COc1ccc(C23CC4CC(CC(C4)C2)C3)cc1 | -45%
COc1cccc(OCc2nnc3n2N=C(c2ccccc2)C(CC(=O)O)S3)c1 (stereo unspecified) | -4%
CCc1cc2c(N3CCN(c4nnc(CC)s4)CC3)ncnc2s1 | 29.4%
COc1ccc(CC(=O)Nc2ccc(-c3nnc(-c4ccc(C)cc4)o3)cc2)cc1 | 99.8% (active)
C/C(=N\OCC(=O)O)c1ccc(Cl)cc1 | -3.73%
C/C=C/c1ccc(OCCCCN2CCC(C)CC2)c(OC)c1 | -26%
FC(F)(F)c1nnc2ccc(N3CCN(c4ccccc4)CC3)nn12 | 26.8%
COc1cc(/C=C2/SC(=S)N(Cc3ccccc3)C2=O)cc(OC)c1O | 11.8%
Nc1nonc1-c1nc2ccccc2n1Cc1ccc(F)cc1 | 53.7% (active)
Cc1cc(C)c(NC(=O)C[N+](C)(C)CC(O)COc2cccc3ccccc23)c(C)c1 (stereo unspecified) | 12.6%
COc1ccc(C(C(=O)NC2CCCCC2)N(C(=O)c2snc(C(N)=O)c2N)c2ccccc2OC)cc1 (stereo unspecified) | 23.2%
COc1ccc(CNc2ncnc3ccccc23)cc1 | 21.5%
CC1=C(C)CC(C(=O)NNC(=O)c2csc3c2CCC(C(C)(C)C)C3)C(C(=O)O)C1 (stereo unspecified) | 7.93%
CC(Oc1cccc(Cl)c1)C(=O)NC1CC(C)(C)NC(C)(C)C1 (stereo unspecified) | 12.5%

Structure (SMILES) | inhibition
CN(CCOc1ccccc1)C(=O)c1cc(-c2ccco2)nc2ccccc12 | 18.2%
Cc1ccc(-c2ccc(=O)n(CC(=O)NCCCN3CCCCC3)n2)cc1 | 2.15%
O=C(CN1C(=O)NC(Cc2c[nH]c3ccccc23)C1=O)Nc1ccccc1C(F)(F)F (stereo unspecified) | -9.67%
O=C(NCCCN1CCOCC1)c1ccc2c(c1)N(Cc1cccc(F)c1)C(=O)c1ccccc1S2 | 13.8%
Cc1ccoc1C(=O)Nc1cccc(Oc2ccccc2)c1 | -66.5%
Cc1ccc(C(=O)NNC(=O)c2ccc3c(c2)OCCO3)cc1 | -59.9%
O=C1CN(c2nc(-c3ccccc3)c3cc(Br)ccc3n2)c2ccccc2N1 | 66.1% (active)
Cc1c(NC(=O)C(C)OC(=O)c2ccccc2O)c(=O)n(-c2ccccc2)n1C (stereo unspecified) | 13.1%
O=C(Nc1cccc(-c2cscn2)c1)C1CCN(Cc2ccsc2)CC1 | 12.7%
O=C(Cc1csc(Nc2nc(=S)[nH]c3ccccc23)n1)NCCCN1CCN(c2cccc(Cl)c2)CC1 | 77.1% (active)
CCN(CC)S(=O)(=O)c1cc(C(=O)Nc2cc(S(=O)(=O)N3CCOCC3)ccc2N2CCCC2)ccc1F | 26.3%
CC1CCCN(CC(O)COCc2ccccc2)C1 (stereo unspecified) | 3.39%
CC(C)(C)OC(=O)NNc1c2ccccc2nc2ccccc12 | 95.7% (active)
O=C(CCNC(=O)c1ccc(Cl)cc1)NC1CCCc2ccccc21 (stereo unspecified) | 82.7% (active)
CCCCCNC(=O)c1cccnc1SCC(=O)Nc1ccccc1OC | 1.51%
Cc1ccc(/C=C/C(=O)O)cc1S(=O)(=O)N1CCC(Cc2ccccc2)CC1 | -1.19%
Cc1ccc(Nc2nc(N)nc(CSc3nnc(C)s3)n2)cc1 | -6.62%
COc1ccc(S(=O)(=O)N2CCC(C(=O)N3CCc4ccccc4C3)CC2)cc1OC | -18.3%
N#CCC(=O)N/N=C/c1cn(Cc2ccc3ccccc3c2)c2ccccc12 | 67.9% (active)
O=C1[C@H]2[C@@H](c3ccc(Cl)cc3)N3C(=O)N(c4cccc(F)c4)C(=O)[C@@]3(Cc3ccccc3)[C@H]2C(=O)N1C1CCCCC1 | 4.69%
CC(C)[C@@H]1COC(c2cccc(C3=N[C@H](C(C)C)CO3)c2)=N1 | -13.9%
CC(C)Oc1ccc(S(=O)(=O)N2CCOCC2)cc1NC(=O)C1CCCC1 | -52.3%
Cc1cc(O)cc(O)c1C(=O)Cc1cnn(-c2ccccc2)c1 | -9.6%

Structure (SMILES) | inhibition
CCN(CC(=O)NCCCN1CCOCC1)S(=O)(=O)c1cc(Cl)ccc1Cl | 20.3%
Cc1c(C(=O)NCCN2CCOCC2)sc2nc(-c3ccc(F)cc3)cn12 | 7.76%
O=C(COC(=O)C1CC2C=CC1C2)Nc1ccccc1 (stereo unspecified) | -11.4%
O=C(N1CCCC1)C12CC3CC(C1)CC(C(=O)N1CCCC1)(C3)C2 | 0.875%
CCN(C(=O)Cc1c(C(=O)O)n(CC)c2ccccc12)c1ccccc1C | 13.2%
CCOc1ccc(-n2c(O)c(/C=N/Nc3nc(C)cc(C)n3)c3ccccc3c2=O)cc1 | 65.3% (active)
Cc1noc(C)c1C(=O)OCC(=O)N1CCN(S(=O)(=O)c2ccc3ccccc3c2)CC1 | -6.59%
CC(C)c1ccc(NC(=O)COC(=O)c2ccc(CN3CCCC3=O)cc2)cc1 | 8.45%
CCc1nc(C)cn1S(=O)(=O)c1cc(OC)c(C)cc1C | 8.72%
CN(CC(=O)Nc1c(Cl)cccc1Cl)C(=O)c1ccncc1 | 19.3%
COc1ccc(-c2cc(C(=O)N(C)CC(=O)Nc3ccccc3Cl)c3ccccc3n2)cc1OC | 54.1% (active)
CC1CCN(C(=O)/C(=C\c2ccccc2F)NC(=O)c2ccccc2)CC1 | 8.33%
COc1ccc2[nH]c3c(c2c1)CCN1C(=O)C(CC(=O)NCCCN(C)C)C[C@H](C(=O)N2CCOCC2)[C@@]31CCC1CCCC1 (stereo partly specified) | -3.6%
C=C(C)c1cccc(C(C)(C)NC(=O)NCCN(CC)CC)c1 | 14.6%
COc1ccc(CCNC(=O)/C(C#N)=C2\N=C(NC(=O)c3cccs3)c3ccccc32)cc1 | -11.7%
O=C(NCCCO)c1cc2c([nH]c3ccccc32)c(-c2ccc(F)cc2)n1 | 40.9%
CCOC(=O)/C=c1\s/c(=C\c2ccc(C#N)cc2)c(=O)n1CC(=O)Nc1cccc(C)c1C | 78% (active)
CC(=O)Nc1ccc(S(=O)(=O)Nc2ccc(N3CCCCC3)cc2)cc1 | 55% (active)
N#Cc1nc(-c2cccc3ccccc23)oc1N | 23%
OCC[C@H]1C[C@H](O)[C@@H](O)[C@]2(Cc3ccccc3CO2)O1 | -20.7%
O=C(O)c1ccccc1CSc1nc2ccccc2s1 | -21.2%
Cc1ccc(-c2cccc([C@H]3[C@@H]4C=CC[C@@H](C)[C@@H]4C(=O)N3Cc3ccccc3)c2)cc1 | 69.8% (active)
COc1ccc(OC)c(S(=O)(=O)NCCC(C)C)c1 | 22.1%

Structure (SMILES) | inhibition
c1ccc(C2c3[nH]c4ccccc4c3CCN2Cc2cccn2-c2cccnc2)nc1 (stereo unspecified) | 5.09%
C[C@@]12C(=O)N(c3cccc(Br)c3)C(=O)N1[C@H](c1ccc(Cl)cc1)[C@@H]1C(=O)N(C3CCCCC3)C(=O)[C@@H]12 | 49.2%
O=C(N/N=C/c1cccnc1)c1ccc(NC(=O)c2ccc(F)cc2)cc1 | -2.66%
O=C(CCSCCc1ccccn1)Nc1nccs1 | -7.99%
O=C(N/N=C/c1cc2c(cc1Br)OCO2)C1COc2ccccc2O1 (stereo unspecified) | 3.36%
Cc1sc2nc(CC(N)=O)[nH]c(=O)c2c1-c1ccccc1 | -7.25%
O=C(CSc1nc(Nc2ccccc2)nc(N2CCOCC2)n1)Nc1cc(Cl)ccc1O | 81.9% (active)
CC(C)NC(=O)C(=O)NCCCOC(C)C | 7.36%
Cc1ccc2c(N)c(C(=O)c3ccccc3)sc2n1 | 20.5%
Cc1cccc(C)c1NC1=NC(=S)N(c2ccc(N(C)C)cc2)C1(C)C | 13.2%
COC(=O)c1ccccc1NC(=O)C1CC(=O)N(c2ccc(OC)cc2)C1 (stereo unspecified) | 15.5%
CC(=O)Nc1ccc(S(=O)(=O)Nc2nc3n(n2)C(c2ccccc2)CC(=O)N3)cc1 (stereo unspecified) | 12.5%
COc1cc(/C=C2\Oc3ccc(C#Cc4ccc(O)cc4)cc3C2=O)cc(OC)c1 | 62.4% (active)
CC(C)NC(=O)N1CCN(c2ccncc2S(=O)(=O)N2CCCCC2)CC1 | 14.5%
Cc1cc(C)nc(/N=C2\NC(=O)CC(C(=O)O)N2c2ccc(Cl)cc2Cl)n1 (stereo unspecified) | 3.8%
COCCC(=O)Nc1ccc2c(c1)CN(C(=O)CCOC)CC2 | 8.33%
CCCCC1(C(=O)OCC)NC(c2ccc(O)cc2)C2C(=O)N(c3ccccc3)C(=O)C21 (stereo unspecified) | 4.63%
COc1ccc(C2CC(c3cccs3)=NN2c2nc(C)c(C(C)=O)s2)cc1OC (stereo unspecified) | 67.5% (active)
CCN(CC)C(=O)c1nc[nH]c1C(=O)N(C)Cc1ccccc1 | -2.16%
CN(c1ccccc1)S(=O)(=O)c1cc(C(=O)N2CCN(c3ncccn3)CC2)ccc1Cl | 77.3% (active)
CCOC(=O)c1c(C)oc2cc(Sc3ccccc3)c(O)c(O)c12 | 34.7%
OCC[C@H]1C[C@@H](O)[C@H](O)[C@]2(OCCCc3ccccc32)O1 | 8.75%
